# A selection: hits, their analogues and other compounds. The true share with any hit is near 2.2%.
# FUS suppressor: qHTS for Suppressors of FUS Proteinopathy: Primary screen using FUS-linked yeast assay; S. cerevisiae FUS-expressing, growth rescue, OD600, 24 h; Potency, µM (titrated, usually from 76.6 µM), most hits filed as activators; 390,000 compounds, 0.24% hits; AID 1347120, 2019;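 further: plate controls were DMSO vehicle for no effect and reference control for full effect; nearly all actives have a fitted effect of over 55% in size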
#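 Galactose (2%) drives FUS expression in yeast precultured in raffinose; seeding density OD 0.005. Test compounds incubated 24hr at 30C and 99% humidity before absorbance at 600 nm was measured.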
# TDP43 rescue: qHTS of TDP-43 Inhibitors; TDP-43 expressing yeast growth rescue, BacTiter-Glo, 24 h; 410,000 compounds, 1.8% hits; Potency, µM (titrated, usually from 46.1 µM), inactives show at the top dose growth rescue (activation), most hits filed as activators; further: % of control where 0% means no effect; nearly all actives have a fitted effect of over 50% in size
#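 Yeast expressing TDP-43 (pregrown in raffinose, seeded at OD600=0.02 in galactose medium) exposed to compounds 24 hr at 30 deg C. Growth read by BacTiter-Glo luminescence; rescue of toxicity appears as increased signal.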
# aSyn rescue: qHTS of alpha-syn Inhibitors; 370,000 compounds, 0.14% hits; Yeast expressing alpha-synuclein, growth rescue, BacTiter-Glo, 24 h; Potency, µM (top dose mostly 46.1 µM), without a hit: at the top dose growth rescue (activation), most hits filed as activators; further: % of control where 0% means no effect; nearly all actives have a fitted effect of over 65% in size
#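 Readout is rescue of growth in alpha-synuclein-expressing yeast, so inhibitors of toxicity appear as activators. Growth after 24 hr at 30 deg C in galactose medium is quantified by luminescence.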
# Mito fusion yeast: qHTS Assay for Small Molecule Inhibitors of Mitochondrial Division or Activators of Mitochondrial Fusion | S. cerevisiae fusion-defective mutant growth rescue, CellTiterGlo 48 h | Potency, µM (titrated, usually from 46.1 µM), without a hit: at the highest dose growth rescue (activation), hits mostly activators | 320,000 compounds, 0.23% hits | AID 485298, 2010; further: % of control where 0% means no effect; nearly all actives have a fitted effect of over 45% in size
#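 Read-out: ATP-based luminescence (CellTiterGlo, 10 min ambient) reporting growth of fusion-defective ts yeast after 48 hours at 37C on glycerol/ethanol YPEG medium in the presence of compound.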
# Abeta rescue: qHTS for compounds that reverse cellular toxicity of Amyloid beta (A-beta) peptide in yeast: Primary Screen; 410,000 compounds, 0.063% hits; yeast expressing A-beta42, growth rescue, OD600, 48 h; response scale: 0% DMSO, 100% iron-clioquinol control; Potency, µM (titrated, usually from 46.1 µM), actives largely listed as activators; AID 1347071, 2019; further: nearly all actives have a fitted effect of over 55% in size
#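 Yeast growth medium received pinned compounds, then yeast cells expressing toxic A-beta were added; plates incubated at 30 C for 48 hr. Growth read as absorbance at 600 nm, normalized to DMSO and equimolar FeCl3 plus clioquinol controls.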
# Active calls of the source: *; i = inactive; ? = inconclusive; nt = no result shown; ! = repeats disagree; [ ] = dose if it differs, or a comment. The call rests on the fitted dose curve; in most records, active means well fitted curve in the direction sought with a large enough effect; inconclusive means small, poorly fitted or top-dose-only effect, or another doubt; inactive means no such curve, though single readings can be large; an effect the other way counts as inactive or inconclusive. Potency means the concentration at half of the fitted maximal effect.
SMILES,FUS suppressor,TDP43 rescue,aSyn rescue,Mito fusion yeast,Abeta rescue
O=S(=O)(c1ccccc1Cl)N1CCCC1c1nc(-c2ccccc2Cl)no1 (stereo not given),i,14µM*,16%,0%,i
CN(CC(=O)Nc1ccccc1Br)C(=O)c1cc2c(s1)CCCCC2,i,18µM*,2%,19%,i
Cc1ccc2nc(-c3ccc(NS(=O)(=O)c4ccc(F)c(F)c4)cc3)sc2c1,i,25µM*,-27%,-32%,i
NS(=O)(=O)c1cccc(NC(=O)c2cccc(-c3ccc(O)cc3)c2)c1,i,6%,0%,2%,i
COc1ccc(S(=O)(=O)Nc2ccc3oc4c(c3c2)CCCC4)cc1,i,35µM*,nt,nt,i
CCOC(=O)CC[C@H]1CC[C@]2(CCCN(S(=O)(=O)C3CCCCC3)C2)O1,i,nt,nt,nt,nt
CCCC[C@@H]1Cc2[nH][nH]c(=O)c2[C@H](c2ccc(C(C)C)cc2)O1,?,20µM*,-20%,nt,i
Cc1nc(CNS(=O)(=O)c2ccc3ccccc3c2)cs1,i,14µM*,-4%,3%,i
Cc1nc(N2CCOCC2)c2c(C)c(C(=O)Nc3ccccc3C(F)(F)F)sc2n1,i,?,8%,-8%,i
Cc1ccccc1NS(=O)(=O)c1ccc2[nH]c3c(c2c1)CCCCC3,35µM*,?,?,nt,i
c1ccc(-c2nn3c(C4CCCCC4)nnc3s2)nc1,i,-9%,1%,4%,i
C/C(=N\NC(=O)c1ccc(Cl)c(Cl)c1)c1ccccn1,i,7.1µM*,4µM*,-7%,i
C/C(=N\Nc1nc(C)c(C)s1)c1ccc([N+](=O)[O-])cc1,i,13µM*,-7%,2%,i
Cc1ccc(S(=O)(=O)N2CCN(c3nc(-n4ccnc4)nc4ccccc34)CC2)cc1,nt,nt,2µM*,nt,nt
CCc1nnc(NC(=O)C2Cc3ccccc3CN2S(=O)(=O)c2ccc(C)cc2)s1 (stereo not given),14µM*,17%,1%,11%,i
CC(C)(C)NC(=O)C(c1ccc(C#N)cc1)n1c(=O)c(-c2cc3ccccc3[nH]2)nc2ccccc21 (stereo not given),?,26%,13µM*,nt,?
Cc1cccc(NC(=O)Cc2coc3ccc4ccccc4c23)n1,i,11µM*,-16%,26%,i
Cc1cccc(NC(=O)[C@H]2CC(=O)O[C@@H]2c2ccccc2)c1C,i,nt,nt,nt,nt
CN(c1ccccc1C(=O)Nc1cccc([N+](=O)[O-])c1)S(C)(=O)=O,i,10%,0%,-4%,i
O=[N+]([O-])c1cccc(-c2nc(-c3cccs3)c(-c3cccs3)[nH]2)c1,i,9%,-9%,6%,?
COc1cccc(C2=C(C(C)=O)Sc3nnc(C4CCCCC4)n3N2C(C)=O)c1,i,?,nt,nt,i
CC1CCCCC1NC(=S)Nc1ccc(SC(F)F)cc1 (stereo not given),i,20µM*,-29%,-6%,?
O=C(CCl)NCc1cc(-c2ccc(Cl)cc2)no1,i,10µM*,-8%,-6%,i
O=C(Nc1cc(Sc2ccccn2)cc([N+](=O)[O-])c1)c1cccc(Cl)c1,i,19%,0%,16µM*,i
C=CCOc1ccc2nc(NC(=O)OC)[nH]c2c1,i,8%,1%,-5%,i
SMILES,FUS suppressor,TDP43 rescue,aSyn rescue,Mito fusion yeast,Abeta rescue
CCOc1cc(-c2ccc3c(c2)OCO3)cc(=[O+]CC)c2c(C)oc(C)c12,nt,nt,4%,nt,nt
COc1ccc(C(=O)O/N=C(/c2ccccc2)c2ccncc2)cc1OC,i,?,1%,2%,i
COc1ccccc1CN1C(=O)C(C)ON=C1c1ccccc1F (stereo not given),i,0%,-6%,nt,i
CCC/C(=C1/c2ccccc2C(=O)N1c1ccccc1)c1ccc2[nH]ccc2c1,i,14µM*,-44%,nt,i
COc1ccc(NC(=O)CSc2c3c(nc4ccc(Cl)cc24)CCCC3)cc1Cl,i,11µM*,nt,nt,i
CCCCCC(=O)NC1CCCCN(Cc2cccc(Cl)c2)C1=O (stereo not given),i,nt,nt,nt,nt
CCCCS(=O)c1c(O)c2ccccc2[nH]c1=O (stereo not given),i,11µM*,17%,0%,i
COc1cccc(CN2CCN(C(=O)c3oc4c(F)cccc4c3C)CC2=O)c1,i,20µM*,1%,3%,i
CCc1sc(C(=O)Nc2nccs2)cc1C,i,-17%,-14%,-5%,i
CCOC(=O)Cc1csc(NC(=O)COc2c(C)cccc2C)n1,i,22%,11%,3%,i
Cc1cccc(OCCSc2nnc(-c3ccoc3C)n2C)c1,i,18µM*,4%,-1%,i
CCCCc1ccc(S(=O)(=O)Nc2ccc(C)c(NS(C)(=O)=O)c2)cc1,i,6%,-4%,8%,i
C#CCN1CCc2onc(-c3ccc(Br)cc3)c2C1=O,i,35µM*,-2%,nt,i
O=C1NC2(CCCCO2)CO1 (stereo not given),i,-10%,-5%,-2%,i
CCC(=O)NC(=S)Nc1cccc(Cl)c1N1CCCC1,i,0%,-11%,2%,i
O=C(Nc1ccccc1)N1CCN(c2nc3ccccc3s2)CC1,i,22µM*,6%,1%,i
C=CCn1c(C)cc(C(=O)COc2ncnc3sccc23)c1C,?,-37%,5%,2%,i
Brc1ccc(-c2nc(-c3ccncc3)no2)o1,i,13µM*,3%,-3%,i
